Reference: ChEMBL document CHEMBL1157539, “Thousands of chemical starting points for antimalarial lead identification” (Nature, 2010)

Experiments:
Format in all cases: functional
Plasmodium falciparum [1] = assay: GSK_TCMDC: Inhibition of Plasmodium falciparum 3D7 in whole red blood cells, using parasite LDH activity as an index of growth. Test compounds present at 2uM
Plasmodium falciparum [2] = assay: GSK_TCMDC: Inhibition of Plasmodium falciparum Dd2 in whole red blood cells, using parasite LDH activity as an index of growth. Test compounds present at 2uM
HepG2 = assay: GSK_TCMDC: Percent inhibition of human HepG2 cell line. Test compounds present at 10uM.

Row | Structure (SMILES) | Inhibition (Plasmodium falciparum [1]) [%] | Inhibition (Plasmodium falciparum [2]) [%] | Inhibition (HepG2) [%]
1 | Cc1c(C(C)(C)C)ccc2nc(N)nc(N)c12 | 89 | 0 | 
2 | CC(=O)Oc1c(Cl)c(C)nc(C)c1-c1ccc(Oc2ccc(Cl)cc2)cc1 | 98 | 96 | 
3 | Cc1ccc2ccncc2c1N | 96 | 4 | 
4 | CCCc1cc(Cc2cnc(N)nc2N)cc2c1OC(C)(C)C2.Cl | 89 | 3 | 
5 | CN(C)C(=S)N/N=C1/C(=O)Nc2ccccc21 | 95 | 96 | 
6 | COc1cc(Cc2cnc(N)nc2N)cc(OCCCCC#N)c1OC | 86 | 0 | 
7 | COc1ccc(Cc2cnc(N)nc2N)cc1OCCCOc1ccccc1 | 91 | 4 | 
8 | CCCCCCCCCC(=O)NCC1CC(Br)=NO1 (stereo not drawn) | 87 | 42 | 
9 | Nc1ncc(-c2ccc(S(=O)(=O)Nc3ccc(C(=O)N[C@@H](CCC(=O)O)C(=O)O)cc3)cc2)c(=O)[nH]1 | 99 | 0 | 
10 | CCOc1cc2ncnc(Nc3ccc(OCc4ccccc4OC)c(OC)c3)c2cc1OCC.Cl | 97 | 52 | 
11 | CCNC(=O)Nc1cccc(-c2cccc(-c3nc4cc(C(F)(F)F)ccc4[nH]3)c2)c1 | 91 | 32 | 50
